Measurements published in PubChem BioAssay (Tox21).
Results filed as inconclusive are left out. Calls of active or inactive are those of the source. Unless noted, the call rests on the fitted dose curve.

Columns and labels:
[1] = Nuclear factor erythroid 2-related factor 2/antioxidant responsive element (Nrf2/ARE) small molecule agonists: qHTS cell viability counter screen in human keratinocytes (AID 1919968; active means well fitted curve in the direction sought with a large enough effect in the repeat runs; an effect the other way counts as inactive or inconclusive; further: nearly all actives have a fitted effect of over 55% in size)
Summary of the method: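 Fluorescence read-out from CellTiter-Fluor after 1 h at 37 C. Wells held HaCaT-derived ARE-luciferase reporter cells (1,500/well) treated 23 h with DMSO-dissolved compounds. Run in the same wells as the luciferase agonist read.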

[2] = Nuclear factor erythroid 2-related factor 2/antioxidant responsive element (Nrf2/ARE) small molecule agonists: luciferase reporter gene qHTS assay in human keratinocytes (AID 1919969); further: nearly all actives have a fitted effect of over 35% in size
[3] = target: Gonadotropin-releasing hormone receptor (Homo sapiens) (UniProt P30968); test: Human gonadotropin-releasing hormone receptor (GnRHR) small molecule agonists, calcium flux assay in GnRHR-HEK293 cells (AID 1920063); further: nearly all actives have a fitted effect of over 35% in size
Gonadotropin-releasing hormone receptor (Homo sapiens), sequence (P30968 whole entry, looked up): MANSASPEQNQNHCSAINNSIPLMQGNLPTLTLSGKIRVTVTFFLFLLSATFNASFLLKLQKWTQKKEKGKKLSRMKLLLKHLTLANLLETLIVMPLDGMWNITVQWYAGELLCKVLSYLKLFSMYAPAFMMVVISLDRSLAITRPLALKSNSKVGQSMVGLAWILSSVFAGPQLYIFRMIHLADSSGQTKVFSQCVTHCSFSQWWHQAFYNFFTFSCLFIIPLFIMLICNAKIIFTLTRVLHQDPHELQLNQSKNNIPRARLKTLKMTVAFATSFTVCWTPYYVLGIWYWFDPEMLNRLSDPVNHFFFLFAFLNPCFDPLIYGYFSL
Summary of the method: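 Calcium-dye fluorescence, Ex/Em=480/540, recorded every 1 sec over 3 min after compound addition to GnRHR-HEK293 cells. Cells had been seeded 18 hours earlier and dye-loaded for 1 hour at 37 C. Fifteen concentrations, triplicates.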

[4] = target: KiSS-1 receptor (Homo sapiens) (UniProt Q969F8); test: Human kisspeptin (KISS1R) small molecule agonists, calcium flux assay in KISS1R-HEK293 cells (AID 1920064; active means well fitted curve in the direction sought with a large enough effect in the repeat runs; an effect the other way counts as inactive or inconclusive)
KiSS-1 receptor (Homo sapiens), sequence (Q969F8 whole entry, looked up): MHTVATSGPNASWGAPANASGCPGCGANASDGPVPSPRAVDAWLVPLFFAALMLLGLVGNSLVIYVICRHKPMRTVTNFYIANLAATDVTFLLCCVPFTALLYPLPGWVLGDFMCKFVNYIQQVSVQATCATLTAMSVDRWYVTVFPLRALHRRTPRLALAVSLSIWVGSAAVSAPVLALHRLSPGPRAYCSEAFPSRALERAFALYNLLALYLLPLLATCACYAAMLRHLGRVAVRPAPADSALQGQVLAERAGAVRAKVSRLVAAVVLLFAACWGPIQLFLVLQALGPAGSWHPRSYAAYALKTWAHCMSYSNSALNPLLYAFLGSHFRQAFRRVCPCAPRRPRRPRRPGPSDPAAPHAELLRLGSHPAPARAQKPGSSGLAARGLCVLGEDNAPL
Summary of the method: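 Calcium flux read-out: kinetic fluorescence at Ex/Em=480/540, 1 s intervals over 3 min, after pin-tool compound addition to dye-loaded KISS1R-HEK293 cells. Fifteen concentrations, triplicates.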

[5] = G protein-coupled receptor (GPCR) small molecule agonists, calcium flux assay: HEK293 wild type cell line counter screen (AID 1920065)
Summary of the method: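 Agonist mode; 18 h seeding at 37 C, 1 h dye load at 37 C; compounds pinned from DMSO, ATP as positive control; kinetic fluorescence 480/540 nm, 3 min, 1 s reads; 15 concentrations, triplicate.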

[6] = p53 small molecule agonists, cell-based qHTS assay with human liver microsomes (AID 1963577)
Summary of the method: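 Fluorescence of the beta-lactamase reporter in p53RE-bla cells, detected with LiveBLAzer substrate (2 h, room temperature, dark), served as the read-out after 16 h compound exposure at 37 C with human liver microsomes and NADPH, each 0.5 mg/mL final.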

[7] = p53 small molecule agonists, cell-based qHTS assay with rat liver microsomes (AID 1963578)
Summary of the method: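 Cells carrying a p53 response element–beta-lactamase reporter were plated and rested 5 h, then dosed with compound in DMSO plus rat liver microsomes and NADPH, each at 0.5 mg/mL final. After 16 h at 37 C, LiveBLAzer substrate was added for 2 h.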

[8] = p53 small molecule agonists, cell-based qHTS assay with human liver microsomes: qHTS cell viability counter screen (AID 1963579); further: nearly all actives have a fitted effect of over 45% in size
Summary of the method: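 Cytotoxicity counter screen: p53RE-bla, 4,000 cells/well; 5 h settle, 37 C/5% CO2; cpd + HLM 0.5 mg/mL + NADPH 0.5 mg/mL (final); 16 h, 37 C; CellTiter-Glo, 30 min RT, luminescence.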

[9] = p53 small molecule agonists, cell-based qHTS assay with rat liver microsomes: qHTS cell viability counter screen (AID 1963580); further: nearly all actives have a fitted effect of over 45% in size
Summary of the method: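 Cytotoxicity counter screen: intracellular ATP measured by CellTiter-Glo luminescence in the same wells as the beta-lactamase reporter read, on HCT-116 p53RE-bla cells exposed 16 h at 37 C to compounds with rat liver microsomes and NADPH, each 0.5 mg/mL final.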

[10] = p53 small molecule agonists, cell-based qHTS assay: qHTS cell viability counter screen (AID 1963581); further: nearly all actives have a fitted effect of over 45% in size
Summary of the method: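 Cytotoxicity read-out: ATP-based luminescence (CellTiter-Glo, 30 min RT) measured in the same wells as the p53 reporter assay, HCT-116 p53RE-bla cells, 16 h compound exposure at 37 C.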

[11] = p53 small molecule agonists, cell-based qHTS assay (AID 1963582; active means well fitted activation curve with a large enough effect in the signal ratio in the repeat runs, not every such curve was filed as active; the % refers to the signal ratio)
Summary of the method: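 Fluorescence intensity read-out of a beta-lactamase reporter under a p53 response element. Cells were exposed to DMSO-dissolved compounds for 16 h at 37 C, then developed with FRET substrate for 2 h at RT.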

[12] = target: 5-hydroxytryptamine receptor 2A (Homo sapiens) (UniProt P28223); test: 5-hydroxytryptamine receptor 2A (HTR2A) small molecule antagonists, cell-based qHTS assay (AID 1963586); further: nearly all actives have a fitted effect of over 45% in size
5-hydroxytryptamine receptor 2A (Homo sapiens), sequence (P28223 whole entry, looked up): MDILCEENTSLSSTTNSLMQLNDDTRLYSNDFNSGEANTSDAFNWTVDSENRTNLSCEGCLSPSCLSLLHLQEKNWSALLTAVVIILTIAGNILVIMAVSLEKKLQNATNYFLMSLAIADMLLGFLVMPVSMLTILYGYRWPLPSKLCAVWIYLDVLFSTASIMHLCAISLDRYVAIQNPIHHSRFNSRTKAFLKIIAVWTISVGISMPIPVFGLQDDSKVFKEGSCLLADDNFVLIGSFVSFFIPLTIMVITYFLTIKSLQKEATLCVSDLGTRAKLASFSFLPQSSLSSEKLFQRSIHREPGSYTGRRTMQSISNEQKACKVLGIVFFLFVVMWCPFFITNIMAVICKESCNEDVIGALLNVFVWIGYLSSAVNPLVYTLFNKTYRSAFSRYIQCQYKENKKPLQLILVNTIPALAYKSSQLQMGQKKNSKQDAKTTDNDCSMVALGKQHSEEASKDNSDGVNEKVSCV
Summary of the method: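 CHO cells stably expressing human HTR2A were plated for 18 h at 37 C, then loaded with calcium dye for 1 h. Compounds were preincubated 5 min at room temperature before DOI (4 nM solution) was added. Kinetic fluorescence was read for 3 min.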

[13] = target: 5-hydroxytryptamine receptor 2A (Homo sapiens) (UniProt P28223); test: 5-hydroxytryptamine receptor 2A (HTR2A) small molecule agonists, cell-based qHTS assay (AID 1963587); further: nearly all actives have a fitted effect of over 30% in size
Summary of the method: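 CHO cells stably expressing human HTR2A, plated 18 h, loaded with calcium dye 1 h at 37 C. Agonist mode: compounds added and intracellular calcium fluorescence recorded kinetically for 2 min at 1 sec intervals.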

[14] = target: Muscarinic acetylcholine receptor M1 (Homo sapiens) (UniProt P11229); test: Cholinergic receptor muscarinic 1 (CHRM1) small molecule antagonists, cell-based qHTS assay (AID 1963588); further: nearly all actives have a fitted effect of over 40% in size
Muscarinic acetylcholine receptor M1 (Homo sapiens), sequence (P11229 whole entry, looked up): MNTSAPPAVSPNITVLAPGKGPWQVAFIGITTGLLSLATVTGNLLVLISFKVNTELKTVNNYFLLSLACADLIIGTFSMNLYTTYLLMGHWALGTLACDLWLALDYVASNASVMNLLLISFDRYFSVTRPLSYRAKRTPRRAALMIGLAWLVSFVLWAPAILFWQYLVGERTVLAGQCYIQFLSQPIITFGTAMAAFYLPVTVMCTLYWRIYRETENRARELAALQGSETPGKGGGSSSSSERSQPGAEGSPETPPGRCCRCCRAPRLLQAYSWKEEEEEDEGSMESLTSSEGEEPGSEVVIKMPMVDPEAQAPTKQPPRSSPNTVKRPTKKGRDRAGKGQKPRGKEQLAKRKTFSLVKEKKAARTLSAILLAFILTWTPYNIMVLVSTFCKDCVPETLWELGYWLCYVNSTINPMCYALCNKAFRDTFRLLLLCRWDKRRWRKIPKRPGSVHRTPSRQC
Summary of the method: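 Compounds were tested at 15 concentrations in three independent runs. Dye-loaded CHRM1-CHO cells were exposed 5 min at room temperature before stimulation by acetylcholine added at 50nM. Intracellular calcium was read kinetically on FDSS for 3 min.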

[15] = target: Muscarinic acetylcholine receptor M1 (Homo sapiens) (UniProt P11229); test: Cholinergic receptor muscarinic 1 (CHRM1) small molecule agonists, cell-based qHTS assay (AID 1963589); further: nearly all actives have a fitted effect of over 35% in size
Summary of the method: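 Calcium flux read-out: kinetic fluorescence at 1 sec intervals after pin-tool compound addition to dye-loaded CHRM1-CHO cells (human M1). Agonist mode; 15 concentrations tested in triplicate independent runs.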

[16] = cAMP Responsive Elements (CRE) small molecule agonists, cell-based qHTS assay (AID 1963590)
Summary of the method: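 Beta-lactamase reporter readout: LiveBLAzer B/G FRET substrate, 2 h at room temperature, added after 3 h compound treatment of CRE-bla HEK 293T cells at 37 C/5% CO2.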

[17] = cAMP Responsive Elements (CRE) small molecule antagonists, cell-based qHTS assay (AID 1963591; active means well fitted inhibition curve with a large enough effect in the signal ratio in the repeat runs, not every such curve was filed as active; the % refers to the signal ratio)
Summary of the method: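 HEK293T CRE-bla; 18 h preincubation; compound pin-transfer; NKH477 0.25 uM final, 3 h, 37 C; LiveBLAzer FRET substrate 2 h RT.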

[18] = target: Beta-2 adrenergic receptor (Homo sapiens) (UniProt P07550); test: Adrenergic beta2 receptor (ADRB2) small molecule antagonists, cell-based qHTS assay (AID 1963592); further: series mostly up to about 92 µM; nearly all actives have a fitted effect of over 50% in size
Beta-2 adrenergic receptor (Homo sapiens), sequence (P07550 whole entry, looked up): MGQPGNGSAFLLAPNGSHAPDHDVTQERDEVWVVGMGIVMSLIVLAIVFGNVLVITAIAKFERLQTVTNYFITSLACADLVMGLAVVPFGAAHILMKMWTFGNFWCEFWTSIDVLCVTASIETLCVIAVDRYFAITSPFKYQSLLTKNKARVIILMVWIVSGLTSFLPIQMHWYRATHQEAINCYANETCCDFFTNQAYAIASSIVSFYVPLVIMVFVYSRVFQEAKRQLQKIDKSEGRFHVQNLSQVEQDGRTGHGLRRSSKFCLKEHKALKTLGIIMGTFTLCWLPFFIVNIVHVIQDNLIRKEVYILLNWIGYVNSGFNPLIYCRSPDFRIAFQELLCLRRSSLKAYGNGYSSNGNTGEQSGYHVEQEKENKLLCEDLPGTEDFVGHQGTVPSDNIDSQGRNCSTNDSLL
Summary of the method: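 Assay format: CHO-ADRB2 cells, 18-20hr seeding at 37C/5% CO2, then compound plus 1nM isoproterenol agonist mix for 0.5hr RT. Homogeneous time-resolved fluorescence cAMP detection after 1hr, expressed as 665/615 nm ratio.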

[19] = target: D(2) dopamine receptor (Homo sapiens) (UniProt P14416); test: Dopamine D2 receptor (DRD2) small molecule agonists, cell-based qHTS assay (AID 1963594); further: nearly all actives have a fitted effect of over 35% in size
D(2) dopamine receptor (Homo sapiens), sequence (P14416 whole entry, looked up): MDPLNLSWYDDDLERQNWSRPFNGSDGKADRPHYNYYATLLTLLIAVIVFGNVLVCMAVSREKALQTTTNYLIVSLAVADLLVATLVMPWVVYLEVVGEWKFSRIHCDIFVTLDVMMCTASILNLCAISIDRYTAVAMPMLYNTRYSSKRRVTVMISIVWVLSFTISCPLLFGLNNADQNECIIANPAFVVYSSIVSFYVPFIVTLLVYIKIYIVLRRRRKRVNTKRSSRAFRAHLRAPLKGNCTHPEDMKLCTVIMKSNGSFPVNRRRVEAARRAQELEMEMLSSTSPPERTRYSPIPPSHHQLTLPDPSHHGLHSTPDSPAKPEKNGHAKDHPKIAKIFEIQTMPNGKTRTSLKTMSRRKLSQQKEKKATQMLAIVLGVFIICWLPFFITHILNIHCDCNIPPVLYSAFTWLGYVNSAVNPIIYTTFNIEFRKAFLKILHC
Summary of the method: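 HEK293 cells stably expressing human DRD2, pre-treated with PDE inhibitor Ro20-1724 (0.1 mM final) and compound 10 min at room temperature, then stimulated with NKH477 (200nM […]) for 30 min. cAMP read by HTRF (665/620 nm).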

[20] = target: D(2) dopamine receptor (Homo sapiens) (UniProt P14416); test: Dopamine D2 receptor (DRD2) small molecule antagonists, cell-based qHTS assay (AID 1963595; active means well fitted inhibition curve with a large enough effect in the signal ratio in the repeat runs, with a control signal flat; the % refers to the signal ratio)
Summary of the method: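 HEK293 cells stably expressing DRD2 were preincubated with 0.1 mM Ro20-1724, then with compound for 10 min at room temperature. Cells were stimulated with 200 nM NKH477 plus 12 nM quinpirole for 30 min, and cAMP was read by HTRF.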
On the % scale 0 is the no-effect control and ±100 the full control effect.

COC(=O)c1cc(S(N)(=O)=O)ccc1OC
inactive: Potency [1] | Potency [2] | Potency [3] | Potency [4] | Potency [5] | Potency [6] | Potency [7] | Potency [8] | Potency [9] | Potency [10] | Potency [11] | Potency [12] | Potency [13] | Potency [14] | Potency [15] | Potency [16] | Potency [17] | Potency [18] | Potency [19]

Cc1ccc(C(=O)O)cc1
inactive: Potency [1] | Potency [2] | Potency [3] | Potency [4] | Potency [5] | Potency [6] | Potency [7] | Potency [8] | Potency [9] | Potency [10] | Potency [11] | Potency [12] | Potency [13] | Potency [14] | Potency [15] | Potency [16] | Potency [17] | Potency [18] | Potency [19]

COc1cc(C(=S)N2CCOCC2)cc(OC)c1OC
inactive: Potency [1] | Potency [2] | Potency [3] | Potency [4] | Potency [5] | Potency [6] | Potency [7] | Potency [8] | Potency [9] | Potency [10] | Potency [11] | Potency [12] | Potency [13] | Potency [14] | Potency [15] | Potency [16] | Potency [17] | Potency [18] | Potency [19]

CC(=O)OCCN(CCOC(C)=O)c1ccc(N=Nc2ccc([N+](=O)[O-])cc2C#N)cc1
inactive: Potency [1] | Potency [2] | Potency [3] | Potency [4] | Potency [5] | Potency [6] | Potency [7] | Potency [8] | Potency [9] | Potency [10] | Potency [11] | Potency [12] | Potency [13] | Potency [14] | Potency [15] | Potency [16] | Potency [17] | Potency [18] | Potency [20]

O=C(c1ccc(Cl)cc1)c1ccc(Cl)cc1
inactive: Potency [1] | Potency [2] | Potency [3] | Potency [4] | Potency [5] | Potency [6] | Potency [7] | Potency [8] | Potency [9] | Potency [10] | Potency [11] | Potency [12] | Potency [13] | Potency [14] | Potency [15] | Potency [16] | Potency [17] | Potency [18] | Potency [20]

CCn1c2ccccc2c2ccccc21
inactive: Potency [1] | Potency [2] | Potency [3] | Potency [4] | Potency [5] | Potency [6] | Potency [7] | Potency [8] | Potency [9] | Potency [10] | Potency [11] | Potency [12] | Potency [13] | Potency [14] | Potency [15] | Potency [16] | Potency [17] | Potency [18] | Potency [19]

O=c1oc2c(O)c(O)cc3c(=O)oc4c(O)c(O)cc1c4c23
inactive: activity change, negative = cytotoxicity [1] -4.32% [at 19 µM] | activity, positive = activation [2] -10.8% [at 19 µM] | activity change [3] 0.294% [at 11.8 µM, stronger effect = higher value] | activation [4] -1.64% [at 15.8 µM] | activation [5] 0.163% [at 11.8 µM] | activation [6] -4.17% [at 13.5 µM] | activation [7] -5.41% [at 13.6 µM] | activity change, negative = cytotoxicity [8] 3.06% [at 13.5 µM] | activity change, negative = cytotoxicity [9] -3.76% [at 13.5 µM] | activity change, negative = cytotoxicity [10] -7.94% [at 13.5 µM] | activation [11] -1.21% [at 13.5 µM] | activity, negative = inhibition [12] -5.93% [at 12.7 µM] | activation [13] 2.19% [at 15.9 µM] | activity, negative = inhibition [14] 14.7% [at 12.6 µM] | activation [15] 0.409% [at 15.8 µM] | activation [16] -1.26% [at 19 µM] | activity change, negative = inhibition [17] -7.75% [at 18.9 µM] | activity change, negative = inhibition [18] -0.63% [at 19 µM] | activity change, negative = inhibition [20] 0.195% [at 18.9 µM]
